Compounds with a hit are over-represented: about 7.4% of the library has one in this group of screens.
M1 ag: M1 muscarinic receptor agonism | CHO-M1 cells, Fluo-4 calcium fluorescence, agonist mode; active compounds read high | B-score at 10 µM | actives 3% (n = 64,000) | AID 626;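 active = fluorescence rise, raw or as B-score row- and column-corrected plate score, outside the 99.7% band of its plate's samples, either direction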
M1 antagonist: antagonists of rat M1 muscarinic receptor | P08482 | CHO-M1 cells, Fluo-4 calcium, ACh EC80 antagonist mode; active compounds read low | B-score at 10 µM | actives 3.4% (n = 64,000) | AID 628;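 active = calcium fluorescence response, raw or row-and-column corrected B-score, differing from the plate sample mean either way at a set confidence level, mostly lower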
FXIIa inh mix: factor XIIa (human) inhibition, mixture screen; inhibition, % at 5 µM; P00748; actives 0.2% (n = 62,000); AID 684; purified FXIIa, fluorogenic substrate, pooled mixtures
Target sequence (P00748 20-372 limits assumed): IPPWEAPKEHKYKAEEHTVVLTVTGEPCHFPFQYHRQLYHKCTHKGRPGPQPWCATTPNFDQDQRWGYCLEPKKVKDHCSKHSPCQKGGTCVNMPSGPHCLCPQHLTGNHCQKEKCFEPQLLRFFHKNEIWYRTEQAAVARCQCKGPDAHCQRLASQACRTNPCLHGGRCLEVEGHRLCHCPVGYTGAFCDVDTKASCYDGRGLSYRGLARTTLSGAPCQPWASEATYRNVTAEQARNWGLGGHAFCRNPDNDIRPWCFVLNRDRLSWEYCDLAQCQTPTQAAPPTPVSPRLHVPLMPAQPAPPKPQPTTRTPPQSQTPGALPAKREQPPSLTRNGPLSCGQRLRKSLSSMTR
Target sequence (P00748 373-615 limits assumed): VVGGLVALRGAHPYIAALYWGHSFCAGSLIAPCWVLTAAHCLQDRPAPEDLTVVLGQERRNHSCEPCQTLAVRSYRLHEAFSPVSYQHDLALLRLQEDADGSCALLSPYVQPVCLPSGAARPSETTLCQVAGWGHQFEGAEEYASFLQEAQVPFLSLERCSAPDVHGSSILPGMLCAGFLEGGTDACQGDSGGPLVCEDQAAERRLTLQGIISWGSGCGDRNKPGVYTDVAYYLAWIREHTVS
FXIa mix inh: factor XIa (human) inhibition, mixture screen. purified FXIa, fluorogenic substrate, pooled mixtures. inhibition, % at 5 µM. P03951. actives 0.19% (n = 62,000);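 note: each value is inhibition by a whole ten-compound pool holding the compound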
DAT uptake mod: modulates human dopamine transporter uptake under cocaine; LLC-PK1 hDAT cells, [14C]-dopamine uptake with cocaine IC80; actives deviate in either direction; actives 1.3% (n = 110,000); Q01959; B-score at 10 µM;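 active = Z score or B-score, a plate-position-corrected score, falls beyond the plate's 99.7% confidence bounds, in either direction; inactive = both scores lie inside the 99.7% bounds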
D1 mod: allosterically modulates the human D1 dopamine receptor; P21728; actives 5.9% (n = 58,000); B-score at 10 µM; AID 641; HEK293 D1, CRE-luciferase, dopamine EC30 potentiation; actives deviate in either direction;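 active = luminescence count or its row- and column-corrected plate score outside the 99.7% band of the plate's sample wells, on either side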
Hits are given with their value; - = inactive; . = no result shown. Cut-off read from the data, not from the text of the source, unless noted: active = inhibition above about 20% (passing the limit was not always enough); inactive = the rest.

SMILES	M1 ag	M1 antagonist	FXIIa inh mix	FXIa mix inh	DAT uptake mod	D1 mod
Cc1cc(C)n(-c2ccc(C(=O)OCC(=O)Nc3ccc(S(=O)(=O)N4CCOCC4)cc3)cc2)n1	-	-	-	-	-	-
CC(C)(C)n1ncc2c(=O)n(Cc3ccc(Cl)cc3Cl)cnc21	-	-	-	-	-	-
Cc1cccc(-n2ncc3c(N4CCC(C)CC4)ncnc32)c1	-	-	-	-	-	-4.3
O=C(COc1ccc(S(=O)(=O)N2CCCC2)cc1Cl)NCc1ccc2c(c1)OCO2	-	-	-	-	-	-
CCOC(=O)CCC(=O)N1CCNC(=O)C1	-	2.2	-	-	-	.
COc1ccc(CCn2c(=S)[nH]c3cc(C(=O)NCc4ccco4)ccc3c2=O)cc1OC	3	-	-	-	.	.
CCOC(=O)c1c(NC(=O)c2ccc(S(=O)(=O)N3CCOCC3)cc2)sc2c1CCN(C)C2	-	-	-	-	-	-
c1ccc(Cn2ncc3c(N4CCOCC4)ncnc32)cc1	.	.	.	.	-	.
COc1cc(OC)cc(C(=O)Nc2cccc(C(C)=O)c2)c1	-	-	-	-	-	-
COC(=O)c1ccccc1NC(=O)c1cc2ncc(Br)cn2n1	-	-	-	-	-2.3	-
CCOc1ccc(C2=Nn3c(nnc3-c3ccccc3)SC2)cc1Cl	-	-	-	-	-	.
O=C(NC(=O)c1cccc(OC(F)(F)C(F)F)c1)OC1CCS(=O)(=O)C1 (stereo not given)	22	-19	-	-	-	-
COc1ccc(OC)c(-c2cc(C(=O)Nc3c(C)nn(Cc4ccc(Cl)cc4)c3C)no2)c1	-	-	-	-	.	-
CCCCCN(C(=O)NC(=O)NC(C)CC)S(C)(=O)=O (stereo not given)	-	-	-	-	-	-
CN(CCOc1ccc(-c2ccn(S(=O)(=O)c3cccc4ccccc34)n2)cc1)c1ccccn1	.	.	.	.	-8.28	.
CCOc1cccc(C(=O)Nc2nnc(-c3ccco3)s2)c1	-	-	-	-	-	-3.7
COc1ccc(-c2[nH]c(-c3ccccc3)nc2SCC(=O)NC2CCCC2)cc1	.	.	.	.	4.7	.
CCOc1ccccc1C(=O)N1CCN=C1SCc1cccnc1	-	-	-	-	-	-
NC1=NC2(CCCCC2)N(c2cccc(Cl)c2)C(N)=N1	.	.	.	.	-	.
Nc1c(C(=O)c2ccccc2)oc2ccccc12	.	.	.	.	-	.
C=CCOc1ccccc1/C=c1\sc2nc(-c3oc4ccccc4c3C)nn2c1=O	5.2	-	-	-	.	-
Cc1ccc(S(=O)(=O)N/N=C/c2c(C)nn(-c3ccccc3)c2C)cc1	.	.	.	.	2.52	.
COc1ccc(-c2cn3c(C)c(C(=O)N4CCc5ccccc5C4)sc3n2)cc1	4.7	-	-	-	.	.
O=C(Cn1ncc2c3ccccc3n(Cc3ccccc3)c2c1=O)N1CCN(c2ncccn2)CC1	.	.	.	.	1.8	.
COc1ccc2[nH]c(C)c(C(=O)CN3CCOCC3)c2c1	-	-	.	.	-3	.
SMILES	M1 ag	M1 antagonist	FXIIa inh mix	FXIa mix inh	DAT uptake mod	D1 mod
CCC(=O)Nc1c(-c2ccc(OC)cc2)c(=O)c2ccccc2n1C	-	-	-	-	-9.1	-
Cc1ccc(CN2C(=O)CCC2C(=O)NCc2cccnc2)cc1 (stereo not given)	.	.	.	.	-	.
CCN(CC)S(=O)(=O)c1ccc(-n2cnnn2)c(C)c1	.	.	.	.	-	.
CCC1CCc2c(sc3nc(SCC(=O)NCc4ccco4)n(-c4ccccc4)c(=O)c23)C1 (stereo not given)	.	.	.	.	-	.
N#Cc1c(-c2ccccc2)nc(SCc2nc(N)nc(N3CCCCC3)n2)[nH]c1=O	-	-	-	-	-	-3.2
O=C(O)C1Nc2c(C(=O)N3CCOCC3)cccc2C2C=CCC12 (stereo not given)	-	1.8	-	-	-	-
CCCCn1c(SCC(=O)N2CCC(C)CC2)nc2cc(S(N)(=O)=O)ccc21	-	-	-	-	3.3	-
Cc1cccc(N2CCN(c3nc4ccccc4n4cnnc34)CC2)c1C	-	0.357	-	-	-	-
O=C(CN1C(=O)NC(Cc2ccccc2)C1=O)NC(=O)NC1CCCCC1 (stereo not given)	-	-	-	-	-	-
CCN(C(=O)COC(=O)C(Cc1ccccc1)N1C(=O)c2ccccc2C1=O)C1CCS(=O)(=O)C1 (stereo not given)	-	-	-	-	-	-
COc1ccc(-c2nnc3n2N=C(C)CS3)cc1	.	.	.	.	-	.
CCN(CC)C(=O)C1CCCN(c2ncnc3c2cnn3-c2ccc(Cl)cc2)C1 (stereo not given)	-	-	-	-	.	-3.6
CCN1C(=O)C(O)(CC(=O)c2ccccn2)c2ccccc21 (stereo not given)	.	.	.	.	-	.
Cc1ccc(SC(c2ccccc2)C(Cn2cncn2)C(=O)c2ccccc2)cc1 (stereo not given)	.	.	.	.	-	.
CC(=O)Nc1ccccc1NC(=O)C(F)(F)F	-	1.8	-	-	-	-
Cc1ccc2nc(N3CCN(Cc4nnnn4C4CCCC4)CC3)c(C#N)cc2c1	.	.	.	.	-	.
Cc1ccc(C(=O)/C=C/Nc2cccc(O)c2)cc1	-	-	-	-	-	-2.78
c1ccc2c(N3CCOCC3)nc(N3CCOCC3)nc2c1	.	.	.	.	-	.
Cn1c(=O)c2cc(NC(=O)c3ccccc3Cl)c(=O)oc2n(C)c1=O	-	-	-	32.7	-	-
COc1cc(/C=N/N2CCN(C3c4ccccc4-c4ccccc43)CC2)ccc1O	.	.	.	.	-1.76	.
CNC(=O)c1cc2c(=O)n3cc(C)ccc3nc2n(C(C)C)c1=N	17	-	-	-	-	-
CCOC(=O)C(NC(C)=O)(N1CCOCC1)C(F)(F)F (stereo not given)	-	-	-	-	1.8	-
N#Cc1cc2c(nc1SCc1cccnc1)CCC2	-	-	-	-	-	-
CC(=O)c1c(C)[nH]c(C(=O)Nc2ccc3c(c2)OCCO3)c1C	-	-	-	-	-	-2.7
COc1ccc(Br)cc1S(=O)(=O)n1ccnc1C	-	-	-	-	2.7	-
SMILES	M1 ag	M1 antagonist	FXIIa inh mix	FXIa mix inh	DAT uptake mod	D1 mod
Nc1ccc(-c2nc3ccccc3[nH]2)cc1	-	-	-	-	-	-3.5
CN(C(=O)c1ccccc1)c1nc2ccccc2s1	-	-	-	-	-	-
COc1cccc(NC(=O)NCCCN2CCN(c3ccc(F)cc3)CC2)c1	-	-	-	-	-	-5.1
COCCN1CN=C(Nc2nc(C)c3ccc(C)cc3n2)NC1	-	-7.3	-	-	.	-
CCOC(=O)N1CCN(C(=O)C(NC(=O)C2CCC(C)CC2)C(C)C)CC1 (stereo not given)	-	-	-	-	-	-
O=S(=O)(NCCCN1CCN(c2ccccc2F)CC1)c1cccc2cccnc12	-	-	-	-	-	-2.9
CCN(CC)CCn1c2ccccc2c2cnc(N=CN(C)C)c(C#N)c21	-	-	-	-	-	.
Cc1cc(=O)oc(C)c1C(=O)NCCCN1CCN(c2ccccc2F)CC1	-	-	-	37	-	-
COc1ccc(Cn2nnnc2C(c2cccs2)N2CCOCC2)cc1 (stereo not given)	-	2.3	-	-	-	-
CCN(CC)C(=O)C1CCCN(c2ncnc3c2cnn3-c2cccc(C)c2)C1 (stereo not given)	-	-	-	-	3.3	-

Bioassay records deposited in PubChem BioAssay by several laboratories.
